Drawing on the supplement of paper PMC9262897, “Low-cost anti-mycobacterial drug discovery using engineered E. coli” (Nature Communications, 2022), this text covers growth for 8 molecules.

Structures are written as SMILES. ± gives the standard deviation of the averaged measurements.

Common to all, as to assay: growth (OD600 after 10 h); higher = more growth (less inhibition)
Assay [1] concerns E. coli TESEC Alr+ wild-type control. The note with it: compound 0.1 mM; raw OD600 reference: median of DMSO wells 0.241, cell-free background 0.041. The protocol: (§1)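 TESEC Mtb Alr E. coli, or the Alr+ wild-type control, in 384-well plates with Prestwick library compounds at 0.1 mM and 1% DMSO, across arabinose induction levels of 1E3 to 1E7 nM. Growth is read as OD600 after 10 h at 37 °C in triplicate biological replicates.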

Assay [2] relates to E. coli TESEC Mtb Alr. The note with it: compound 0.1 mM. Here is the method: as §1
Another assay relates to E. coli TESEC Mtb Asd. The note with it: compound 0.1 mM. The protocol:
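TESEC E. coli strains in which the native enzyme is deleted and replaced by arabinose-inducible Mtb Asd, DapB, CysH or TrpD, each grown in its selective medium. Strains were screened against the Prestwick library at 0.1 mM and 1% DMSO in 384-well format at low and high arabinose induction. Growth is read as OD600 after 10 h in triplicate.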

The test system of assay [3] is E. coli TESEC Alr+ wild-type control. The note with it: compound 0.1 mM; raw OD600 reference: median of DMSO wells 0.49, cell-free background 0.052. Here is the method: (§2)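 TESEC Mtb Alr E. coli (ΔaraC ΔtolC ΔentC Δalr ΔdadX, arabinose-inducible Mtb Alr) or the Alr+ wild-type control strain, grown in defined M9-fructose medium without D-alanine in 96-well plates with Prestwick library compounds at 0.1 mM and 1% DMSO. Low Alr induction is 0.1 µM arabinose and high induction is 10 mM arabinose.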

Assay [4] concerns E. coli TESEC Mtb Alr. The note with it: compound 0.1 mM. Here is the method:
as §2
The source holds these as a separate data set.

Setting [5] is: arabinose 1000 nM, raw OD600 reference: median of DMSO wells 0.294, cell-free background 0.041.
Setting [6] is: arabinose 10000 nM, raw OD600 reference: median of DMSO wells 0.264, cell-free background 0.041.
The mark [7] stands for this setting: arabinose 100000 nM, raw OD600 reference: median of DMSO wells 0.201, cell-free background 0.041.
Where [8] appears, read: arabinose 1000000 nM, raw OD600 reference: median of DMSO wells 0.193, cell-free background 0.041.
Setting [9] is: arabinose 10000000 nM, raw OD600 reference: median of DMSO wells 0.146, cell-free background 0.041.
Setting [10] is: arabinose induction (level): High, raw OD600 reference: median of DMSO wells 0.331, cell-free background 0.041.
The mark [11] stands for this setting: arabinose induction (level): Low, raw OD600 reference: median of DMSO wells 0.417, cell-free background 0.041.
The mark [12] stands for this setting: arabinose 100 nM, raw OD600 reference: median of DMSO wells 0.413, cell-free background 0.052.
Setting [13] is: arabinose 10000000 nM, raw OD600 reference: median of DMSO wells […], cell-free background 0.052.

With `COC1=C(OC)C(=O)C(CCCCCCCCCCO)=C(C)C1=O` [Idebenone], the growth was found to be 0.0426 ± 0.0005 in assay [1]; 0.0428 ± 0.0023 in the assay with E. coli TESEC Mtb Alr [2] (setting [5]); 0.0413 ± 0.00026 with E. coli TESEC Mtb Alr [2] (setting [6]); 0.0466 ± 0.0041 with E. coli TESEC Mtb Alr [2] (setting [7]); 0.04233 ± 0.0004 in the assay on E. coli TESEC Mtb Alr [2] (setting [8]); 0.0482 ± 0.0015 in the assay with E. coli TESEC Mtb Alr [2] (setting [9]). Further, the growth with E. coli TESEC Mtb Asd (setting [10]) is 0.0516 ± 0.0016; in the assay with E. coli TESEC Mtb Asd (setting [11]) it was 0.0501 ± 0.0007; in assay [3], 0.0491 ± 0.0001; with E. coli TESEC Mtb Alr [4] (setting [12]) it was 0.139 ± 0.087; with E. coli TESEC Mtb Alr [4] (setting [13]), 0.0513 ± 0.001.

For the molecule `CN(C)/N=N/c1[nH]cnc1C(N)=O` [Dacarbazine], the growth in assay [1] amounted to 0.211 ± 0.0036; with E. coli TESEC Mtb Alr [2] (setting [5]) it was 0.259 ± 0.0098; in the assay with E. coli TESEC Mtb Alr [2] (setting [6]), 0.219 ± 0.012; in the assay on E. coli TESEC Mtb Alr [2] (setting [7]) it was 0.197 ± 0.036; in the assay with E. coli TESEC Mtb Alr [2] (setting [8]) it was 0.136 ± 0.0025; with E. coli TESEC Mtb Alr [2] (setting [9]), 0.151 ± 0.0043. In addition, the growth in the assay with E. coli TESEC Mtb Asd (setting [10]) stood at 0.278 ± 0.036; with E. coli TESEC Mtb Asd (setting [11]), 0.362 ± 0.12; in assay [3] it was 0.51 ± 0.11; in the assay on E. coli TESEC Mtb Alr [4] (setting [12]) it was 0.405 ± 0.013; in the assay on E. coli TESEC Mtb Alr [4] (setting [13]) it was 0.296 ± 0.024.

For `COc1ccc([C@@H]2CC(=O)c3c(O)cc(O[C@@H]4O[C@H](CO[C@@H]5O[C@@H](C)[C@H](O)[C@@H](O)[C@H]5O)[C@@H](O)[C@H](O)[C@H]4O)cc3O2)cc1O` [Hesperidin], the growth in assay [1] was 0.223 ± 0.0074; in the assay on E. coli TESEC Mtb Alr [2] (setting [5]), 0.289 ± 0.016; in the assay with E. coli TESEC Mtb Alr [2] (setting [6]) it was 0.251 ± 0.0089; in the assay with E. coli TESEC Mtb Alr [2] (setting [7]), 0.205 ± 0.0089; in the assay with E. coli TESEC Mtb Alr [2] (setting [8]) it was 0.177 ± 0.0064; with E. coli TESEC Mtb Alr [2] (setting [9]), 0.145 ± 0.0031. Besides, the growth in the assay on E. coli TESEC Mtb Asd (setting [10]) came to 0.22 ± 0.035; with E. coli TESEC Mtb Asd (setting [11]), 0.284 ± 0.06; in assay [3] it was 0.521 ± 0.053; in the assay on E. coli TESEC Mtb Alr [4] (setting [12]), 0.407 ± 0.0099; in the assay on E. coli TESEC Mtb Alr [4] (setting [13]), 0.388 ± 0.028.

With `Cn1c(=O)c2c(ncn2C)n(C)c1=O` [Caffeine], the growth turned out to be 0.233 ± 0.0046 in assay [1]; 0.28 ± 0.0091 in the assay with E. coli TESEC Mtb Alr [2] (setting [5]); 0.277 ± 0.0046 in the assay on E. coli TESEC Mtb Alr [2] (setting [6]); 0.2 ± 0.016 in the assay with E. coli TESEC Mtb Alr [2] (setting [7]); 0.215 ± 0.0057 in the assay on E. coli TESEC Mtb Alr [2] (setting [8]); 0.14 ± 0.0044 with E. coli TESEC Mtb Alr [2] (setting [9]). In addition, the growth amounted to 0.304 ± 0.065 in the assay on E. coli TESEC Mtb Asd (setting [10]); 0.352 ± 0.11 in the assay on E. coli TESEC Mtb Asd (setting [11]); 0.617 ± 0.065 in assay [3]; 0.412 ± 0.0085 in the assay on E. coli TESEC Mtb Alr [4] (setting [12]); 0.369 ± 0.006 in the assay on E. coli TESEC Mtb Alr [4] (setting [13]).

Regarding `CCCSc1ccc2[nH]c(NC(=O)OC)nc2c1` [Albendazole], the growth in assay [1] was 0.246 ± 0.025; in the assay on E. coli TESEC Mtb Alr [2] (setting [5]), 0.274 ± 0.021; in the assay with E. coli TESEC Mtb Alr [2] (setting [6]) it was 0.255 ± 0.0036; in the assay with E. coli TESEC Mtb Alr [2] (setting [7]) it was 0.211 ± 0.031; with E. coli TESEC Mtb Alr [2] (setting [8]), 0.1462 ± 0.00096; in the assay with E. coli TESEC Mtb Alr [2] (setting [9]), 0.137 ± 0.0025. Moreover, the growth in the assay on E. coli TESEC Mtb Asd (setting [10]) stood at 0.41 ± 0.017; with E. coli TESEC Mtb Asd (setting [11]) it was 0.409 ± 0.033; in assay [3], 0.48 ± 0.013; with E. coli TESEC Mtb Alr [4] (setting [12]), 0.428 ± 0.01; in the assay with E. coli TESEC Mtb Alr [4] (setting [13]), 0.419 ± 0.054.

With `C=C1/C(=C\C=C2/CCC[C@]3(C)[C@@H]([C@H](C)/C=C/[C@@H](O)C4CC4)CC[C@@H]23)C[C@@H](O)C[C@@H]1O` [Calcipotriene], the growth came to 0.0539 ± 0.0078 in assay [1]; 0.0502 ± 0.0045 in the assay with E. coli TESEC Mtb Alr [2] (setting [5]); 0.0544 ± 0.0042 in the assay with E. coli TESEC Mtb Alr [2] (setting [6]); 0.0504 ± 0.0018 with E. coli TESEC Mtb Alr [2] (setting [7]); 0.0524 ± 0.0013 with E. coli TESEC Mtb Alr [2] (setting [8]); 0.056 ± 0.0013 with E. coli TESEC Mtb Alr [2] (setting [9]). Further, the growth in the assay on E. coli TESEC Mtb Asd (setting [10]) is 0.0646 ± 0.0023; in the assay on E. coli TESEC Mtb Asd (setting [11]), 0.0613 ± 0.0049; in assay [3], 0.0607 ± 0.0046; in the assay on E. coli TESEC Mtb Alr [4] (setting [12]), 0.234 ± 0.12; in the assay with E. coli TESEC Mtb Alr [4] (setting [13]), 0.0671 ± 0.0016.

Regarding `CC(=O)Oc1cc(C(C)C)c(OCCN(C)C)cc1C` [Moxisylyte hydrochoride], the growth in assay [1] was determined as 0.219 ± 0.0037; in the assay with E. coli TESEC Mtb Alr [2] (setting [5]), 0.245 ± 0.055; in the assay with E. coli TESEC Mtb Alr [2] (setting [6]), 0.273 ± 0.0074; in the assay on E. coli TESEC Mtb Alr [2] (setting [7]), 0.179 ± 0.017; in the assay on E. coli TESEC Mtb Alr [2] (setting [8]), 0.155 ± 0.003; with E. coli TESEC Mtb Alr [2] (setting [9]) it was 0.14 ± 0.00075. The growth in the assay on E. coli TESEC Mtb Asd (setting [10]) is 0.297 ± 0.046; with E. coli TESEC Mtb Asd (setting [11]), 0.441 ± 0.041; in assay [3] it was 0.533 ± 0.029; in the assay on E. coli TESEC Mtb Alr [4] (setting [12]) it was 0.41 ± 0.0064; with E. coli TESEC Mtb Alr [4] (setting [13]), 0.242 ± 0.13.

Consider `O=C1CC[C@@H](C(=O)N2CSC[C@H]2C(=O)O)N1` [Pidotimod], for which the growth worked out at 0.231 ± 0.0032 in assay [1]; 0.29 ± 0.003 in the assay on E. coli TESEC Mtb Alr [2] (setting [5]); 0.261 ± 0.005 with E. coli TESEC Mtb Alr [2] (setting [6]); 0.184 ± 0.032 in the assay with E. coli TESEC Mtb Alr [2] (setting [7]); 0.217 ± 0.033 in the assay on E. coli TESEC Mtb Alr [2] (setting [8]); 0.135 ± 0.0014 in the assay with E. coli TESEC Mtb Alr [2] (setting [9]). Further, the growth in the assay with E. coli TESEC Mtb Asd (setting [10]) came out at 0.271 ± 0.059; with E. coli TESEC Mtb Asd (setting [11]) it was 0.415 ± 0.024; in assay [3], 0.536 ± 0.1; in the assay with E. coli TESEC Mtb Alr [4] (setting [12]), 0.42 ± 0.011; with E. coli TESEC Mtb Alr [4] (setting [13]), 0.335 ± 0.0057.
